According to PubChem BioAssay (Tox21):
Unmarked numbers belong to inactive results. Unless noted, calls come from the whole dose curve; as a rule, active = well fitted curve in the direction sought with a large enough effect in the repeat runs; inconclusive = weak or mixed curves; inactive = no such curve, though single readings can be large; an effect the other way counts as inactive or inconclusive. Records with an inconclusive call do not appear.

Assay: qHTS assay for small molecule disruptors of the mitochondrial membrane potential - cell viability (AID 720634; calls by dose curve;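 note: human HepG2 liver cancer cells; nearly all actives have a fitted effect of over 20% in size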)
Conditions: HepG2 viability, ATP luminescence (CellTiter-Glo), 1 h; series mostly up to 83.2 µM; activity change, negative = cytotoxicity: at the top concentration
Method in brief: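 Human hepatoma HepG2 cells were treated for 1 hr with test chemicals, then given m-MPI dye and CellTiter-Glo. Cell viability reflects luminescence proportional to cellular ATP.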
% is set by controls: 0 for no effect and ±100 for the full control effect.

| Compound | activity change, negative = cytotoxicity |
| --- | --- |
| CC(C(=O)O)c1cccc(Oc2ccccc2)c1 (stereo unspecified) | 7.24% [at 39.1 µM] |
| CCOc1ccc2nc(S(N)(=O)=O)sc2c1 | 29.9% |
| O=C(O)c1cn(C2CC2)c2cc(N3CCNCC3)c(F)cc2c1=O | -11% [at 39.1 µM] |
| CCC(C(=O)NC(=O)NC(C)=O)c1ccccc1 (stereo unspecified) | 6.1% |
| CCCCCCC#CC(=O)OC | -2.13% |
| NC(=O)N[C@@H](CCC(=O)O)C(=O)O | 11.4% |
| COc1cc(C(=O)NCc2ccc(OCCN(C)C)cc2)cc(OC)c1OC | -8.5% [at 39.1 µM] |
| C=C(C)C(=O)OCC1CCCO1 (stereo unspecified) | 10.8% |
| COc1c(N2CCNC(C)C2)c(F)cc2c(=O)c(C(=O)O)cn(C3CC3)c12 (stereo unspecified) | 3.49% |
| O=S(=O)(O)c1cccc2ccccc12 | -12.3% |
| NC(CCC(=O)O)C(=O)O (stereo unspecified) | 6.74% |
| CC(=O)NC(=O)c1ccccc1O | 7.04% |
| Cc1ncc(COP(=O)(O)O)c(C=O)c1O | -4.47% |
| O=C1CCCCCCCCCCCCCCO1 | 7.61% |
| C=CCCCCCCCCC(=O)OCC | 10.4% |
| Cc1cccc(C)c1NC(=O)CC12CCCN1CCC2 | 2.76% |
| CC[N+](CC)(CC)CCOc1cccc(OCC[N+](CC)(CC)CC)c1OCC[N+](CC)(CC)CC | 5.35% |
| CN(C)C(=O)Oc1ccc[n+](C)c1 | 5.94% |

| Compound | activity change, negative = cytotoxicity |
| --- | --- |
| COc1cc(-c2ccc(=O)[nH]n2)ccc1OC(F)F | 9.46% |
| CCCCc1nc(Cl)c(CO)n1Cc1ccc(-c2ccccc2-c2nn[nH]n2)cc1 | -16.2% |
| CO/N=C(\C(=O)N[C@@H]1C(=O)N2C(C(=O)O)=C(CSc3nc(=O)c(O)nn3C)CS[C@H]12)c1csc(N)n1 | 17.8% |
| CCCCCCCCCCOc1cc2c(=O)c(C(=O)OCC)c[nH]c2cc1OCC | -4.82% |
| COc1cc(C)nc(-n2nc(C)cc2OC)n1 | 5.51% [at 39.1 µM] |
| Nc1c2c(nc3c1CCC3)CCCC2 | 6.36% |
| CCN1C=CN(C)C1C (stereo unspecified) | -4.24% [at 95.3 µM] |
| Cc1ccnc(NS(=O)(=O)c2ccc(N)cc2)n1 | -3% [at 39.1 µM] |
| C=CCCC(=O)O | 4.11% |
| O=C(O)Cc1csc(-c2ccc(Cl)cc2)n1 | -4.14% |
| CC[N+](CC)(CC(=O)Nc1c(C)cccc1C)Cc1ccccc1 (tested in a mixture with another compound) | 9.15% |
| CCN(Cc1ccccc1)c1ccccc1 | -5.87% |
| NC(=O)N1c2ccccc2CC(=O)c2ccccc21 | 12.4% |
| CN1C(C)(C)CC(O)CC1(C)C | 2.36% |
| CCO[Si](OCC)(OCC)c1ccccc1 | 16.2% |
| CC1CCC(CO)CC1 (stereo unspecified) | -12.3% [at 95.3 µM] |
| CCCCCC(C)N (stereo unspecified) | 8.03% |

Assay: qHTS assay for small molecule disruptors of the mitochondrial membrane potential (AID 720635)
Conditions: HepG2 mitochondrial membrane potential, Mito-MPS dye ratio; series mostly up to 83.2 µM; ratio activity, negative = MMP loss: at the top concentration
Method in brief: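 HepG2 cells (2,000/well) attached overnight at 37C, then took compound for 1 hr at 37C, 5% CO2. Mito-MPS dye was added for 30 min; fluorescence was read at 490/535 nm (monomers) and 540/590 nm (aggregates).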

| Compound | ratio activity, negative = MMP loss |
| --- | --- |
| CC(C(=O)O)c1cccc(Oc2ccccc2)c1 (stereo unspecified) | -7.79% [at 39.1 µM] |
| O=C(O)c1cn(C2CC2)c2cc(N3CCNCC3)c(F)cc2c1=O | 10.8% [at 39.1 µM] |
| CCC(C(=O)NC(=O)NC(C)=O)c1ccccc1 (stereo unspecified) | 5.97% |
| CCCCCCC#CC(=O)OC | 11.2% |
| NC(=O)N[C@@H](CCC(=O)O)C(=O)O | 6.72% |
| COc1cc(C(=O)NCc2ccc(OCCN(C)C)cc2)cc(OC)c1OC | -15.7% [at 39.1 µM] |
| C=C(C)C(=O)OCC1CCCO1 (stereo unspecified) | -11.2% |
| COc1c(N2CCNC(C)C2)c(F)cc2c(=O)c(C(=O)O)cn(C3CC3)c12 (stereo unspecified) | 28.4% |
| O=S(=O)(O)c1cccc2ccccc12 | 13% |
| NC(CCC(=O)O)C(=O)O (stereo unspecified) | 35.4% |
| CC(=O)NC(=O)c1ccccc1O | -15.5% |
| Cc1ncc(COP(=O)(O)O)c(C=O)c1O | -15.1% |
| O=C1CCCCCCCCCCCCCCO1 | -18.1% |
| Cc1cccc(C)c1NC(=O)CC12CCCN1CCC2 | 5.77% |
| CN(C)C(=O)Oc1ccc[n+](C)c1 | 11.9% |
| COc1cc(-c2ccc(=O)[nH]n2)ccc1OC(F)F | 23.9% |
| CO/N=C(\C(=O)N[C@@H]1C(=O)N2C(C(=O)O)=C(CSc3nc(=O)c(O)nn3C)CS[C@H]12)c1csc(N)n1 | 16.4% |
| COc1cc(C)nc(-n2nc(C)cc2OC)n1 | 23.8% [at 39.1 µM] |
| Nc1c2c(nc3c1CCC3)CCCC2 | 5.75% |
| Cc1ccnc(NS(=O)(=O)c2ccc(N)cc2)n1 | 13.2% [at 39.1 µM] |
| C=CCCC(=O)O | 32.1% |
| O=C(O)Cc1csc(-c2ccc(Cl)cc2)n1 | 12.6% |
| NC(=O)N1c2ccccc2CC(=O)c2ccccc21 | -26.5% |
| CN1C(C)(C)CC(O)CC1(C)C | 24.6% |
| CC1CCC(CO)CC1 (stereo unspecified) | -14% [at 95.3 µM] |
| CCCCCC(C)N (stereo unspecified) | -7.73% |

Assay: qHTS assay to test for compound auto fluorescence at 590 nm (red) in HepG2 cells (AID 720674)
Conditions: HepG2 autofluorescence, red 540/590 nm, 1 h; series mostly up to 91.3 µM; fluorescence, relative to Rose Bengal: at the top concentration
Method in brief: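 Compound auto-fluorescence is scored relative to Rose Bengal sodium, measured at 540/590 nm in live HepG2 cultures after 1 hr compound contact (37 C, 5% CO2).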

| Compound | fluorescence, relative to Rose Bengal |
| --- | --- |
| CC(C(=O)O)c1cccc(Oc2ccccc2)c1 (stereo unspecified) | -0.601% [at 18.6 µM] |
| CCOc1ccc2nc(S(N)(=O)=O)sc2c1 | 0.218% [at 46 µM] |
| O=C(O)c1cn(C2CC2)c2cc(N3CCNCC3)c(F)cc2c1=O | -0.332% [at 18.6 µM] |
| CCC(C(=O)NC(=O)NC(C)=O)c1ccccc1 (stereo unspecified) | 0.375% [at 46 µM] |
| CCCCCCC#CC(=O)OC | 0.24% |
| NC(=O)N[C@@H](CCC(=O)O)C(=O)O | 0.0071% [at 46 µM] |
| COc1cc(C(=O)NCc2ccc(OCCN(C)C)cc2)cc(OC)c1OC | 1.14% [at 18.6 µM] |
| C=C(C)C(=O)OCC1CCCO1 (stereo unspecified) | 0.191% |
| COc1c(N2CCNC(C)C2)c(F)cc2c(=O)c(C(=O)O)cn(C3CC3)c12 (stereo unspecified) | 0.334% [at 46 µM] |
| O=S(=O)(O)c1cccc2ccccc12 | -0.212% |
| NC(CCC(=O)O)C(=O)O (stereo unspecified) | -0.137% |
| CC(=O)NC(=O)c1ccccc1O | 0.0949% [at 46 µM] |
| Cc1ncc(COP(=O)(O)O)c(C=O)c1O | -0.166% [at 46 µM] |
| O=C1CCCCCCCCCCCCCCO1 | 0.0549% |
| C=CCCCCCCCCC(=O)OCC | 0.065% |
| Cc1cccc(C)c1NC(=O)CC12CCCN1CCC2 | 0.133% [at 46 µM] |
| CC[N+](CC)(CC)CCOc1cccc(OCC[N+](CC)(CC)CC)c1OCC[N+](CC)(CC)CC | 0.58% [at 46 µM] |
| CN(C)C(=O)Oc1ccc[n+](C)c1 | -0.321% [at 46 µM] |

| Compound | fluorescence, relative to Rose Bengal |
| --- | --- |
| COc1cc(-c2ccc(=O)[nH]n2)ccc1OC(F)F | -0.0692% [at 46 µM] |
| CCCCc1nc(Cl)c(CO)n1Cc1ccc(-c2ccccc2-c2nn[nH]n2)cc1 | -0.0528% [at 46 µM] |
| CO/N=C(\C(=O)N[C@@H]1C(=O)N2C(C(=O)O)=C(CSc3nc(=O)c(O)nn3C)CS[C@H]12)c1csc(N)n1 | -0.41% [at 46 µM] |
| CCCCCCCCCCOc1cc2c(=O)c(C(=O)OCC)c[nH]c2cc1OCC | 0.449% [at 46 µM] |
| COc1cc(C)nc(-n2nc(C)cc2OC)n1 | -0.559% [at 18.6 µM] |
| Nc1c2c(nc3c1CCC3)CCCC2 | 0.588% [at 46 µM] |
| CCN1C=CN(C)C1C (stereo unspecified) | -0.205% |
| Cc1ccnc(NS(=O)(=O)c2ccc(N)cc2)n1 | 0.0946% [at 18.6 µM] |
| C=CCCC(=O)O | -0.112% |
| O=C(O)Cc1csc(-c2ccc(Cl)cc2)n1 | 0.0006% [at 46 µM] |
| CC[N+](CC)(CC(=O)Nc1c(C)cccc1C)Cc1ccccc1 (tested in a mixture with another compound) | 0.0096% |
| CCN(Cc1ccccc1)c1ccccc1 | 0.0389% |
| NC(=O)N1c2ccccc2CC(=O)c2ccccc21 | 0.633% [at 46 µM] |
| CN1C(C)(C)CC(O)CC1(C)C | 0.0443% |
| CCO[Si](OCC)(OCC)c1ccccc1 | -0.116% |
| CC1CCC(CO)CC1 (stereo unspecified) | 0.134% [at 95.7 µM] |
| CCCCCC(C)N (stereo unspecified) | 0.198% [at 46 µM] |
